The structures appear in SMILES notation. Screen size: about 390,000 compounds; about 1,400 (0.36%) were called active. Roughly 2% stayed inconclusive and do not appear here. The rule behind the calls is not given here. The entries come from a sample that favours actives as a whole.

In the assay the target is Flap endonuclease 1 (Homo sapiens) (UniProt P39748). Nature of the assay: qHTS Assay for the Inhibitors of Human Flap endonuclease 1 (FEN1). [Related pubchem assays (depositor defined):AID488813]. The class given is functional.
Sequence of Flap endonuclease 1 (Homo sapiens) (P39748 whole entry): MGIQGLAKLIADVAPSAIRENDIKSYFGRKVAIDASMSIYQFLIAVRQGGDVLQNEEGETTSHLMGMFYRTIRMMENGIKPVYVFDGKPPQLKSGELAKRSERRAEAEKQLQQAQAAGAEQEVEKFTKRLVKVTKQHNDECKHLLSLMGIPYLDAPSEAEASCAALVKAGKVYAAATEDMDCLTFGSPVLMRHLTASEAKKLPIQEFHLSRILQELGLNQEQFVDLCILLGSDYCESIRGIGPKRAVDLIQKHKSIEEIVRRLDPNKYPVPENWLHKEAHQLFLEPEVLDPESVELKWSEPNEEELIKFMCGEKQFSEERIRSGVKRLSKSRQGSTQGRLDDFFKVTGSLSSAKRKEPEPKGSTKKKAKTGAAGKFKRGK
In the case of `CC(N)(Cc1ccc(O)c(O)c1)C(=O)O` (stereo not drawn), the Potency was 2380 nM (active).

Consider `C=CCN1C2CCCC1CC(N=C(S)Nc1cccc(OC)c1)C2` (stereo not drawn), for which the Potency entry is “inactive”.

On to `CC(=O)c1ccc(NC(=O)NNS(=O)(=O)c2ccc([N+](=O)[O-])cc2)cc1`, for which the Potency result was “inactive”.

In the case of `CCOC(=O)CN1C(=O)N[C@@H](c2cccc(C(F)(F)F)c2)C(C(=O)OC)=C1C`, the Potency result is “inactive”.

Regarding `ICCCCN1C=S(CI)c2ccccc21` (stereo not drawn), the Potency was 50100 nM (active).

In the case of `NCC(O)c1ccc(O)c(O)c1` (stereo not drawn), the Potency was 2990 nM (active).

Take `Cc1ccc(C)c(NC(=O)CN(C)C(=O)C2COc3ccccc3O2)c1` (stereo not drawn): the Potency result is “inactive”.

As for `Nc1nc2ccc(OC(F)(F)F)cc2s1`, the Potency result is “inactive”.

The record behind these values is ChEMBL document CHEMBL1201862, “PubChem BioAssay data set” (2004).
